Only some compounds are listed: those with a hit (about 5.9% of all), similar ones and a draw of the others.
VP16 counter = inhibits Gal4-VP16 luciferase reporter, ROR gamma counter-screen; Drosophila S2 Gal4-VP16 UAS-luciferase, luminescence, 20 h; Potency, µM (titrated, usually from 53.6 µM), for inactives: at the highest dose activity, negative = inhibition, actives largely listed as inhibitors; 310,000 compounds, 3.5% hits;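 also: Gal4-VP16 expression switched on by copper sulfate through the metallothionein promoter; potency is read from the fitted curve at half-maximal effect; nearly all actives have a fitted effect of over 50% in size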
TrxR1 substrate = substrates of rat thioredoxin reductase 1. AID 588456. 390,000 compounds, 0.01% hits. purified TrxR1 substrate turnover, NADPH consumption readout. Potency, µM (highest dose often 114 µM), inactives show at the highest dose activity change, negative = substrate turnover. O89049; also: potency is read from the fitted curve at half-maximal effect; nearly all actives have a fitted effect of over 50% in size
Target sequence (O89049 whole entry, looked up): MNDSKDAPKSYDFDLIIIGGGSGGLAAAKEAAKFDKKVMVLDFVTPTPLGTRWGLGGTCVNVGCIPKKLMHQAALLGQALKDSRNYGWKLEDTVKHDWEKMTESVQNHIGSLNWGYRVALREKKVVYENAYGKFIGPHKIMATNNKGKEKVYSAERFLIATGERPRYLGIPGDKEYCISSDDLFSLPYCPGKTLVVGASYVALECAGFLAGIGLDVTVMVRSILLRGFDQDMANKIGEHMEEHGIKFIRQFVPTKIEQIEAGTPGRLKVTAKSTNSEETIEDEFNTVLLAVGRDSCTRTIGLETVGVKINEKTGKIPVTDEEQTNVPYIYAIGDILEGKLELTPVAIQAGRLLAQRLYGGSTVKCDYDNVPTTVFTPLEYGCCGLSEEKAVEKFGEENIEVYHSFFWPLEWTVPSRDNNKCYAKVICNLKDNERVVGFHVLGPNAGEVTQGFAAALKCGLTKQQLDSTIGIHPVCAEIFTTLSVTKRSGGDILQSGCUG
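Rat TrxR1, dispensed at 90 nM, was prereduced with 400 uM NADPH (final) for 5 min at ~22 deg C, then incubated with compound 15 min before 400 uM selenite. A first-read NADPH fluorescence drop versus no-compound background flagged substrates.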
Coupling enz = coupling enzyme interference in Giardia aldolase counter-screen; coupling enzyme system counterscreen, AmpLite Red fluorescence; activity change, negative = inhibition, % at 58.2 µM, hits read low; 290,000 compounds, 0.67% hits; AID 2472; in the data active = activity change below about -30%
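Final compound at 57.5 uM, incubated 10 min at RT with coupling enzyme reagent (glyceraldehyde-3-phosphate), then 20 min with substrate and AmpLite Red detection. Fluorescence read at 525/598 nm; tests interference with the coupling assay, not aldolase inhibition.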
rTrxR1 inhibitor = blocks rat thioredoxin reductase 1 | 390,000 compounds, 1% hits | recombinant rTrxR1, NADPH fluorescence consumption, selenite substrate | AID 588453 | Potency, µM (doses to about 114 µM), for the others: top-dose activity change, negative = inhibition, most hits filed as inhibitors; also: potency is read from the fitted curve at half-maximal effect; nearly all actives have a fitted effect of over 65% in size
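Rat TrxR1 (90 nM in the dispensed reagent) was pre-reduced with 400 uM NADPH for 5 min at room temperature, then incubated with compound for 15 min. After 400 uM selenite was added, NADPH fluorescence (Ex 340/Em 450 nm) was followed for 8 min.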
GALK inh = galactokinase (human) inhibition | P51570 | Purified GALK, Kinase-Glo residual ATP luminescence | Potency, µM (series often up to 57.5 µM), without a hit: at the top dose activity change, negative = inhibition, hits mostly inhibitors | 270,000 compounds, 0.007% hits | AID 1868; also: potency is read from the fitted curve at half-maximal effect
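Compounds were pin-transferred into ATP buffer (35 uM final), then GALK plus galactose (5 nM, 100 uM final) was added. After 1 h at room temperature, Kinase-Glo Plus was added and luminescence read after 10 min.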
RORg inh = ROR gamma (mouse) transcription inhibition | 310,000 compounds, 5.4% hits | Potency, µM (titrated, usually from 53.6 µM), for inactives: top-dose activity change, negative = inhibition, most hits filed as inhibitors | AID 2551 | Drosophila S2 Gal4-RORgamma UAS-luciferase reporter, 20 h | P51450; also: potency is read from the fitted curve at half-maximal effect; nearly all actives have a fitted effect of over 60% in size
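In this cell-based reporter format, copper sulfate (700 uM final) drives Gal4–ROR gamma fusion expression from a metallothionein promoter in Drosophila Schneider cells; compounds preincubated 1 hr, reporter read after 20 hr at ambient temperature.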
An asterisk follows results filed as active; ? = inconclusive; / = no result given; [ ] = dose if it differs, or a comment. Unless noted, calls follow the shape of the dose curve; as a rule, active = well fitted curve in the direction sought with a large enough effect; inconclusive = small, poorly fitted or top-dose-only effect, or another doubt; inactive = no such curve, though single readings can be large; an effect the other way counts as inactive or inconclusive. % is scaled to controls: 0 for no effect and ±100 for the full control effect.

SMILES	VP16 counter	TrxR1 substrate	Coupling enz	rTrxR1 inhibitor	GALK inh	RORg inh
[O-][n+]1onc2c1CCc1c-2nn(-c2ccccc2Cl)[n+]1[O-]	3.16µM*	10.7%[57.1 µM]	1.4	14.9%	2.3%	6.31µM*
OCC#CCSc1nnc(-c2ccc(Br)cc2)o1	?	-15.1%	-1.2	-15.9%	3.4%	?
CC(=O)c1ccc(NC(=O)CSc2nnc(-c3ccco3)c(-c3ccco3)n2)cc1	12.4%	-3.1%[57.1 µM]	-13.5	7.08µM*	4.3%	-19.9%
Cn1ncc2c(NNC(=O)Cc3ccccc3)ncnc21	-7.0%	-8.2%	3.6	-8.2%	2.1%	16.3%
CCc1ccc2oc(-c3cc(N)cc(C)c3O)nc2c1	8.91µM*	-4.0%	-1.1	9.6%[57.1 µM]	-0.6%	?
Cc1cccc2cc(CN(C(=S)NCC(C)C)C3CCCC3)c(=O)[nH]c12	?	-11.9%	0.1	0.9%	-0.6%	-42.7%
CC(C)OC(=O)C1=C(N)N2C(=O)CSC2=C(C(=O)OC(C)C)C1	-5.1%	-2.3%	7.3	-19.9%[57.1 µM]	3.4%	10µM*
COc1ccc(-c2noc(CCC(=O)O)n2)cc1	?	-14.5%	3.4	-4.0%	/	?
CCOc1ccc(/C=C/C(=O)c2cc(Br)ccc(=O)c2O)cc1	22.4µM*	-11.3%	-1.8	35.5µM*	-0.2%	?
CCN(c1ccccc1)S(=O)(=O)c1cccc(C(=O)N(C)CC(=O)Nc2ccc(F)c(F)c2F)c1	/	4.2%	/	23.5%	/	/
C=CCNC1=C(Cl)C(=O)N(Cc2ccccc2)C1=O	-3.4%	1.0%	-1.0	-2.6%	0.2%	8.9%
COc1ccc(NC(=O)Cn2c(=O)c3ccccc3n3nncc23)cc1Cl	/	2.6%	/	10.2%	/	/
O=C(O)c1ccc(Nc2cc(Cl)c3nonc3c2[N+](=O)[O-])cc1	-26.1%	-12.2%	-3.9	0.631µM*	-3.9%	12.6µM*
Cc1cccc(C(=O)NC(=S)NNC(=O)Cc2ccccc2)c1	-14.5%	2.7%	0.1	-10.9%	-1.2%	10µM*
Cc1ccc(CNC(=O)C2c3ccccc3C(=O)N3CCc4ccccc4C23)o1 (stereo not drawn)	-7.2%	2.8%	-3.4	1.78µM*	2.4%	-0.5%
CCCCN1C(=S)NC[C@@H]1Cc1ccc(O)cc1	-8.7%	10.2%[57.1 µM]	2.4	7.5%[57.1 µM]	1.1%	6.1%
O=C(N/N=C/c1cc2cc3c(cc2nc1Cl)OCCO3)c1ccccc1O	?	17.3%	1.1	13.2%[57.1 µM]	0.7%	?
Cc1cccc(NC(=S)NC2CC3C=CC2C3)c1 (stereo not drawn)	11.2µM*	6.4%[11.4 µM]	0.9	14.6%[11.4 µM]	/	5.01µM*
Cc1cc(Cl)cc(C)c1OCCOCCNCc1ccccc1	0.2%	3.4%	0.5	24.6%	0.5%	32.1%[1.91 µM]
CCC(NC(=O)NCc1ccccc1)(C(F)(F)F)C(F)(F)F	3.8%	-0.8%	-0.1	0.8%	0.3%	3.4%
CCCCn1c(SCC(=O)NC(C)CC)nc2ccc(N3CCOCC3)cc2c1=O (stereo not drawn)	20µM*	-2.1%	-36.0*	-10.9%	-0.3%	1.26µM*
Cn1cc(/C=N/NC(=O)COc2ccccc2[N+](=O)[O-])c2ccccc21	12.6µM*	-14.1%	-8.8	-1.3%	0.7%	?
Cc1cc(C)c2nc(NC(=O)c3ccc(OCC4CCCO4)cc3)sc2c1 (stereo not drawn)	-17.1%	5.6%	1.7	26.5%	1.9%	1µM*
Cc1cc(Br)ccc1NC(=O)c1sc2ncnc(N3CCN(c4ccccn4)CC3)c2c1C	-5.3%	26.2%	0.3	38.7%	8.2%	18.7%
CCN(CC)S(=O)(=O)c1ccc(O)c(NC(=O)c2cc(-c3cc(OC)c(OC)c(OC)c3)nc3ccccc23)c1	-12.3%	2.8%	1.1	7.7%	-3.7%	?
SMILES	VP16 counter	TrxR1 substrate	Coupling enz	rTrxR1 inhibitor	GALK inh	RORg inh
CCOC(=O)c1c(-c2ccc(C)o2)csc1NC(=O)COC(=O)c1ccc(NC(N)=O)cc1	2.3%	-5.5%	1.2	?	-0.3%	-0.7%
COc1ccc(C(=O)Nc2cc(C(=O)c3ccccc3)c(C)oc2=O)cc1	10µM*	-3.1%	-3.5	11.2µM*	-3.3%	-103.8%
Cc1ccc(CC2CC(=O)N(c3nc4ccccc4n3C)C2=O)cc1 (stereo not drawn)	?	-10.0%	-0.9	-10.2%	-3.8%	12.6µM*
COc1ccc(C(NC(=O)/C=C\c2ccco2)c2ccc(OC)c(OC)c2)cc1 (stereo not drawn)	-3.3%	-4.9%	2.8	8.91µM*	-1.2%	1.9%
CC1CC(=O)C2=C(C1)Nc1ncnn1C2c1ccccc1 (stereo not drawn)	-16.6%	-4.1%	-2.7	9.6%	2.9%	35.0%
NS(=O)(=O)c1ccc(CNC(=S)NCc2ccc(F)cc2)cc1	-4.8%	-3.1%	2.6	?	-4.4%	3.7%
Cc1ccc(-n2ncc3c(NNC(=O)c4ccco4)ncnc32)cc1Cl	3.98µM*	-7.3%	-0.3	-32.6%	0.5%	3.16µM*
CCNC(=O)NC(=O)C(C)OC(=O)c1ccc(SC)cc1OC (stereo not drawn)	-22.3%	7.0%[11.4 µM]	0.1	2.6%[11.4 µM]	0.2%	?
CC1CCc2[nH]c3ccc(C(=O)N(C)CC(=O)Nc4ccccc4Br)cc3c2C1 (stereo not drawn)	/	5.4%	/	9.9%	/	/
CCOc1ccc(-n2c(=O)c3c(C)c(C)sc3n(Cc3ccc(C(C)(C)C)cc3)c2=O)cc1	/	-3.3%	/	9.6%	/	/
Cc1ccc(C2=CC(c3ccccc3)n3ncnc3N2)cc1 (stereo not drawn)	/	56.7%	/	-12.2%	/	/
NC(=O)c1cc(C(=O)c2ccc(Cl)cc2Cl)c[nH]1	1.6%	-6.4%[57.1 µM]	-0.3	-16.1%[57.1 µM]	0.1%	41.1%
Cc1ccc2nc(-c3ccc(NC(=S)NC(=O)C(C)C)cc3)sc2c1	2.82µM*	11.2%	-0.4	42.8%	-2.5%	1.12µM*
Cc1ccc(CNC(=O)CS(=O)Cc2nc(-c3cccs3)oc2C)cc1 (stereo not drawn)	9.3%	6.4%[57.1 µM]	-1.2	?	0.5%	-1.8%
CCN1C(=O)NC(c2ccccc2)C1=O (stereo not drawn)	/	5.3%	/	17.0%	/	/
O=C(CCCn1c(=S)[nH]c2cc3c(cc2c1=O)OCO3)N1CCN(c2ccc(F)cc2)CC1	?	6.8%	0.9	17.2%	1.8%	7.94µM*
O=C(N/N=C\c1cc(Br)cs1)c1ccncc1	2.82µM*	-6.8%	-1.4	14.7%	-1.6%	1.58µM*
COCC(=O)NNC(=O)c1ccccc1OC	-0.5%	1.7%[57.1 µM]	-0.5	17.7%[57.1 µM]	-2.2%	1.3%
COc1ccc(C(=O)C(C)[n+]2ccc(C)c3ccccc32)cc1[N+](=O)[O-] (stereo not drawn)	-2.0%	-10.0%	3.5	-8.5%	3.4%	14.8%
CCOc1ccc(NC(=O)CCN2C(=S)NC(C)(C)CC2C)cc1 (stereo not drawn)	?	7.8%[57.1 µM]	0.0	21.1%[57.1 µM]	16.9%	?
Cc1ccc(C(O)(COC(=O)C(C)C)COC(=O)C(C)C)c(O)c1	31.6µM*	7.0%[57.1 µM]	-1.7	?	0.4%	-105.9%
CCn1c(=O)c(NC(=O)c2ccccc2)c2n(c1=S)CCCCC2	11.7%	5.0%[57.1 µM]	-35.1*	14.4%[57.1 µM]	2.8%	3.0%
CC(C1CC1)N(Cc1ccccc1)C(=S)Nc1ccccc1 (stereo not drawn)	?	-3.6%[57.1 µM]	1.1	-0.7%[57.1 µM]	-1.4%	11.2µM*
CC(=O)c1ccc(NC(=S)NC2CCCC(C)C2C)cc1 (stereo not drawn)	?	2.4%[57.1 µM]	0.0	2.3%[57.1 µM]	0.5%	5.01µM*
CCCC12CN3CCN(CC(C3)/C1=N\NC(=O)Nc1ccccc1)C2	-2.7%	0.0%	-1.0	-5.4%	-0.9%	-4.9%
C=CCn1c(=S)[nH]c2ccccc2c1=O	4.47µM*	5.0%[0.457 µM]	-1.5	4.1%	-4.5%	5.62µM*

Assay outcomes (PubChem BioAssay)
